Sampled rows, rich in hits. Any-hit rate of the full collection: about 17%.
TGFb inhibitor – blocks TGF-b signaling; AID 588855; HepG2 CAGA-GFP TGF-b/SMAD3 reporter, GFP fluorescence, 18 h; TGF-beta stimulated, 500 pg/mL final; hit rate 1.2% among 410,000; Potency, µM (titrated, usually from 46.1 µM), hits mostly inhibitors; also: nearly all actives have a fitted effect of over 65% in size
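Cell-based qHTS in HEPG2 carrying a CAGA-GFP Smad reporter; compounds added before 500 pg/mL final TGF-beta, 18 h incubation at 37 degrees C, GFP fluorescence quantified per cell by imaging cytometry.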
HepG2 tox – kills HepG2 cells in TGF-b inhibitor counter-screen | hit rate 0.76% among 410,000 | HepG2 CAGA-GFP viability, ATP luminescence, 18 h | Potency, µM (titrated, usually from 46.1 µM), most hits filed as cytotoxic
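CellTiter-Glo luminescence gave cytotoxicity after 18 hours at 37 degrees C. The cells were HepG2 CAGA-GFP in 1% FBS DMEM, stimulated with 500 pg/mL TGF-beta after compound addition. %Activity was normalised to no-cell wells (complete cell-killing) and DMSO (no toxicity), and curves were fitted and classified.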
ATXN2 expr inh – ATXN2 expression inhibition; HEK-293 ATXN2-luciferase reporter, luminescence, 24 h; Potency, µM (series often up to 57 µM), most hits filed as inhibitors; hit rate 0.72% among 360,000; AID 1745845; also: nearly all actives have a fitted effect of over 55% in size
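qHTS (up to 57 uM final) was run with 24 h compound exposure of reporter cells at 37 °C. Each well was multiplexed: SteadyGlo luminescence measured ATXN2-luciferase expression after a fluorogenic Gly-Phe-AFC viability readout (25 uM final).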
ATXN viability – reduces viability in counter-screen for ATXN expression inhibitors | hit rate 0.49% among 400,000 | S2 cells (HEK-293 line with an ATXN2-luciferase reporter) viability, CellTiter-Fluor protease fluorescence, 24 h | Potency, µM (doses to about 56.7 µM), most hits filed as cytotoxic; also: nearly all actives have a fitted effect of over 40% in size
TDP1 cell noCPT – qHTS for Inhibitors of human tyrosyl-DNA phosphodiesterase 1 (TDP1): qHTS in cells in absence of CPT | DT40 Tdp1-/- hTDP1 cells, no CPT, ATP luminescence, 48 h | Potency, µM (titrated, usually from 46.2 µM), usual class: inhibitors | hit rate 15% among 420,000 | AID 686978, 2013; also: nearly all actives have a fitted effect of over 55% in size
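Chicken DT40 Tdp1-/- cells stably complemented with human TDP1 were seeded at 400 cells/well with DMSO in place of 20 nM camptothecin. After compound pinning, cells grew at least 48 hr at 37 °C; viability read by CellTiter-Glo luminescence.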
TDP1 cell CPT – growth inhibition of DT40 Tdp1-/-;hTDP1 cells with camptothecin (screen for TDP1 inhibitors); chicken DT40 Tdp1-/-;hTDP1 cells + 20 nM CPT, ATP luminescence, 48 h; Potency, µM (doses to about 46.2 µM), most hits filed as inhibitors; hit rate 12% among 420,000; AID 686979; also: nearly all actives have a fitted effect of over 55% in size
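Chicken DT40 Tdp1-/- cells stably complemented with human TDP1 were seeded at 400 cells/well in medium containing 20 nM camptothecin, exposed to pin-transferred compounds, and grown at 37 °C for at least 48 hr. Viability was read as ATP luminescence.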
A number is an active result; [ ] = dose if it differs, or a comment. Calls follow the shape of the dose curve; as a rule, active = well fitted curve in the direction sought with a large enough effect; inconclusive = small, poorly fitted or top-dose-only effect, or another doubt; inactive = no such curve, though single readings can be large; an effect the other way counts as inactive or inconclusive.

CC(C)(C)N(Cc1ccccc1)C(=O)COC(=O)Cn1cnc2ccccc2c1=O was read as TGFb inhibitor inactive, HepG2 tox inactive, ATXN2 expr inh inactive, ATXN viability inactive, TDP1 cell noCPT inactive and TDP1 cell CPT inactive.
Screening COc1ccc(OC)c2c1sc(=NC(=O)c1cccc(N3C(=O)CCC3=O)c1)n2C returned TGFb inhibitor inactive, HepG2 tox inactive, ATXN2 expr inh inactive, ATXN viability inactive, TDP1 cell noCPT inconclusive and TDP1 cell CPT inactive.
For Cc1cc(C)cc(C(O)c2ncc(-c3ccc4ccccc4c3)[nH]2)c1 (stereo unspecified) the results were TGFb inhibitor inconclusive, HepG2 tox inactive, ATXN2 expr inh inactive, ATXN viability inconclusive, TDP1 cell noCPT inconclusive and TDP1 cell CPT 23µM.
Screening COc1ccc2ncc3c(-c4ccc(C)c(C)c4)nn(CC(=O)NC4CCCCC4)c3c2c1 returned TGFb inhibitor inactive, HepG2 tox inactive, ATXN2 expr inh inactive, ATXN viability inactive, TDP1 cell noCPT 11.6µM and TDP1 cell CPT 8.2µM.
Screening COc1ccc(CNC(=O)c2ccc(-c3nc(CS(=O)c4ccc(C)cc4)c(C)o3)cc2)cc1 (stereo unspecified) returned TGFb inhibitor inconclusive, HepG2 tox inactive, ATXN2 expr inh inactive, ATXN viability inconclusive, TDP1 cell noCPT inconclusive and TDP1 cell CPT inconclusive.
`CCC(=O)N1CCN(c2ccc(NC(=O)c3ccc([N+](=O)[O-])o3)cc2)CC1` gave TGFb inhibitor inconclusive, HepG2 tox inactive, ATXN2 expr inh inactive, ATXN viability inactive, TDP1 cell noCPT 21µM and TDP1 cell CPT 4.6µM.
For CC(C)(C)c1ccc(OCC(=O)N/N=C/c2cc(Br)ccc2OC(=O)c2ccco2)cc1 the results were TGFb inhibitor inactive, HepG2 tox inactive, ATXN2 expr inh inconclusive, ATXN viability inconclusive, TDP1 cell noCPT 4.1µM and TDP1 cell CPT 4.6µM.
O=C(NCCn1cc(SCc2ccccc2)c2ccccc21)c1c(F)cccc1F was read as TGFb inhibitor inconclusive, HepG2 tox inactive, ATXN2 expr inh inactive, ATXN viability inactive, TDP1 cell noCPT 23µM and TDP1 cell CPT inconclusive.
For Cc1cccc2cc(CN(Cc3cccs3)Cc3nnnn3Cc3ccccc3)c(=O)[nH]c12 the results were TGFb inhibitor inconclusive, HepG2 tox inactive, ATXN2 expr inh inactive, ATXN viability inconclusive, TDP1 cell noCPT 23.1µM and TDP1 cell CPT inconclusive.
Screening CCOC(=O)c1cc(NC(=O)c2c(C)noc2C)cc(C(=O)OCC)c1 returned TGFb inhibitor inactive, HepG2 tox inactive, ATXN2 expr inh inactive, ATXN viability inactive, TDP1 cell noCPT inactive and TDP1 cell CPT inactive.
CCOC(=O)CC1COCCN1C(=O)CCc1nnc(-c2ccsc2)o1 (stereo unspecified) was read as TGFb inhibitor inactive, HepG2 tox inactive, ATXN viability inactive, TDP1 cell noCPT inactive and TDP1 cell CPT inactive.
Screening O=C(NC1CC1)c1sc2ccccc2c1Cl returned TGFb inhibitor inactive, HepG2 tox inactive, ATXN2 expr inh inactive, ATXN viability inactive, TDP1 cell noCPT inactive and TDP1 cell CPT inactive.
`CC(C)Cc1ccc(CN2CCCC(NC(=O)CCn3cnnn3)C2)cc1` (stereo unspecified) gave TGFb inhibitor inactive, HepG2 tox inactive, ATXN2 expr inh inactive, ATXN viability inactive, TDP1 cell noCPT inconclusive and TDP1 cell CPT inconclusive.
CCC(C)C(=O)OC1CCC=C2C=CC(C)C(CCC3CC(O)CC(=O)O3)C21 (stereo unspecified) was read as TGFb inhibitor inactive, HepG2 tox inactive, ATXN2 expr inh inactive, ATXN viability inactive, TDP1 cell noCPT 23.1µM and TDP1 cell CPT inconclusive.
Screening CCOC(=O)C1(C(=O)OCC)NC(=O)CC1CC(C)C (stereo unspecified) returned TGFb inhibitor inactive, HepG2 tox inactive, ATXN2 expr inh inactive, ATXN viability inactive, TDP1 cell noCPT inactive and TDP1 cell CPT inactive.
Screening COc1ccc(C(C)(NC(C)=O)c2nc(-c3cccc(C#N)c3)cs2)cc1 (stereo unspecified) returned TGFb inhibitor inactive, HepG2 tox inactive, ATXN2 expr inh inactive, ATXN viability inactive, TDP1 cell noCPT 16µM and TDP1 cell CPT 15µM.
For O=C(COC(=O)/C=C/c1ccccc1)Nc1ccc(Cl)cn1 the results were TGFb inhibitor inactive, HepG2 tox inactive, ATXN2 expr inh inactive, ATXN viability inactive, TDP1 cell noCPT inactive and TDP1 cell CPT inactive.
Screening CNC(=O)C1CCN(S(=O)(=O)c2c(C)noc2/C=C/c2ccc(C)cc2)CC1 returned TGFb inhibitor inactive, HepG2 tox inactive, ATXN2 expr inh inactive, ATXN viability inactive, TDP1 cell noCPT inconclusive and TDP1 cell CPT inconclusive.
For CCOC(=O)C1=C(C)n2c(s/c(=C/c3cccc([N+](=O)[O-])c3)c2=O)=NC1c1ccc(O)c(OC)c1 (stereo unspecified) the results were TGFb inhibitor inactive, HepG2 tox inactive, ATXN2 expr inh inconclusive, ATXN viability inconclusive, TDP1 cell noCPT 16µM and TDP1 cell CPT 16µM.
Screening Cc1cc(N2CCCC2)nc2ccccc12 returned TGFb inhibitor inactive, HepG2 tox inactive, ATXN viability inactive, TDP1 cell noCPT inconclusive and TDP1 cell CPT inconclusive.
Screening O=C(CCc1ccc(O)cc1)c1c(O)cc(O)cc1O[C@@H]1O[C@H](CO)[C@H](O)[C@H](O)[C@H]1O returned ATXN2 expr inh inactive.
Screening Cc1c(CCO)sc[n+]1CC(=O)c1ccccc1 returned TGFb inhibitor inactive, HepG2 tox inactive, TDP1 cell noCPT inconclusive and TDP1 cell CPT 0.56µM.
CC1=C(C(=O)OCc2ccccc2)C(c2ccccc2[N+](=O)[O-])NC(=O)N1C (stereo unspecified) was read as TGFb inhibitor inactive, HepG2 tox inactive, ATXN viability inactive, TDP1 cell noCPT 23µM and TDP1 cell CPT inconclusive.
Screening COc1cc(-c2cc(C)c3cccc(OC)c3n2)cc2c1OCCN(C(=O)Cn1nc(C)cc1C)C2 returned ATXN viability inactive, TDP1 cell noCPT inactive and TDP1 cell CPT inactive[9.04 µM].
COc1ccc(NS(=O)(=O)c2cc(NC(=O)Cc3cccs3)ccc2C)cc1 was read as TGFb inhibitor inactive, HepG2 tox inactive, ATXN2 expr inh inactive, ATXN viability inactive, TDP1 cell noCPT inactive and TDP1 cell CPT inactive.
For COc1ccc(-c2nc3cnc(N4CCN(C)CC4)nc3n(CCc3ccccc3)c2=O)cc1 the results were TDP1 cell noCPT inactive and TDP1 cell CPT inactive.
`CCCCCCn1c(=O)n2n(c1=O)[C@@H]1CN(S(=O)(=O)c3ccc(C)cc3)C[C@]1(O)[C@@H](OC(=O)NCc1ccccc1)C2` gave TGFb inhibitor inconclusive, HepG2 tox inactive, ATXN2 expr inh inconclusive, TDP1 cell noCPT inconclusive and TDP1 cell CPT inconclusive.

Bioassay records deposited in PubChem BioAssay by National Center for Advancing Translational Sciences (NCATS).
